Results: the supplement of paper PMC11732987, “Enantioselective OTUD7B fragment discovery through chemoproteomics screening and high-throughput optimisation” (Communications Chemistry, 2025)

Assays:
Experiment in all cases: log2 ratio of Biotin-Ahx-Ub-VS probe labelling (fragment/DMSO); higher = less target engagement (more negative = stronger competition), active = hit call of the paper (q ≤ 0.05, log2 ratio ≤ -1)
Details in all cases: compound concentration: 200 uM; treatment time: 3 h
USP19 = target: T1, USP19 (UniProt O94966)
T1 sequence (whole entry): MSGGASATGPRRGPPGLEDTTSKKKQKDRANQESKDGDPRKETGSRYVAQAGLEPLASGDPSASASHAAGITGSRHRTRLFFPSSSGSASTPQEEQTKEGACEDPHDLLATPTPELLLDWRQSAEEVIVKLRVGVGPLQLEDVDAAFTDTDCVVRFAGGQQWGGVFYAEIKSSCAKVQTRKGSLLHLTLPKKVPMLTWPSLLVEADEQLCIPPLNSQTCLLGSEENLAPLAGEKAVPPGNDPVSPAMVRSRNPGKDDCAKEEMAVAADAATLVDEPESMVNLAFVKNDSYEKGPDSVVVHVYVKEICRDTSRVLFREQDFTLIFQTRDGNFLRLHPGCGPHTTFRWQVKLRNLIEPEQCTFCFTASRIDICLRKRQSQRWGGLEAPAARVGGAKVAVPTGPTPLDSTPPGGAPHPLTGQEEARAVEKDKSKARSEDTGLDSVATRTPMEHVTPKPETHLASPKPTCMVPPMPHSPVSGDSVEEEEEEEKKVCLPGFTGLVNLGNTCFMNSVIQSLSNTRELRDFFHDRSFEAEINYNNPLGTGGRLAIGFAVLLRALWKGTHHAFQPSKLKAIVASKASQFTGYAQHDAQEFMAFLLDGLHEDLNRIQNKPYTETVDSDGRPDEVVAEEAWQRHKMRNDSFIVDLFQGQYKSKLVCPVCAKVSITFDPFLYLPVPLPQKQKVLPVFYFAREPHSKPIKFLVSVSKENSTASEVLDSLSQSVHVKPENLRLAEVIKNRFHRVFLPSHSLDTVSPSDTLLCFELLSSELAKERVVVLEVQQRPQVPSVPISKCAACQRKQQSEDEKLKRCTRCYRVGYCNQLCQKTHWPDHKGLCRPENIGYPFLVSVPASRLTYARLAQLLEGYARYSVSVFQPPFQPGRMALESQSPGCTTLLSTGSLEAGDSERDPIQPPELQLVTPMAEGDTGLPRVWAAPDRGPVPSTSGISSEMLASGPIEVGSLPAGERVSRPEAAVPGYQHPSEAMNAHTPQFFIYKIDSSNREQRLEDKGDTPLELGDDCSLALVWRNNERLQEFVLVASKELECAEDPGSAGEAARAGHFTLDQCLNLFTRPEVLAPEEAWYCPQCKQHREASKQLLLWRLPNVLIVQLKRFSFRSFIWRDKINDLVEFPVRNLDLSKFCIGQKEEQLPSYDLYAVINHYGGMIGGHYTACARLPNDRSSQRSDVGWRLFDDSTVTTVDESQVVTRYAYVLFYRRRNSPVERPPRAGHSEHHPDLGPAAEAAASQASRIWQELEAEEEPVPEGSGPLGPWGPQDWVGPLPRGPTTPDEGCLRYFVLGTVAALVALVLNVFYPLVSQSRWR
Procedure, shortened: (§1)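 Labelled DUBs from HEK293T lysate were NeutrAvidin-enriched, digested with LysC and trypsin, and run by diaPASEF LC-MS/MS. Before that, each 495 µg sample in Tris/CHAPS/IGEPAL buffer with protease inhibitors was treated in triplicate with fragment at 200 µM or vehicle for 3 h, then with Biotin-Ahx-Ub-VS at 0.5 µM final for 1 h. Values are average log2 ratios of fragment over vehicle by unpaired t-test, based on global-median-normalised Spectronaut label-free quantities from proteins with ≥2 unique peptides.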

USP22 = target: T2, USP22 (UniProt Q9UPT9)
T2 sequence (whole entry): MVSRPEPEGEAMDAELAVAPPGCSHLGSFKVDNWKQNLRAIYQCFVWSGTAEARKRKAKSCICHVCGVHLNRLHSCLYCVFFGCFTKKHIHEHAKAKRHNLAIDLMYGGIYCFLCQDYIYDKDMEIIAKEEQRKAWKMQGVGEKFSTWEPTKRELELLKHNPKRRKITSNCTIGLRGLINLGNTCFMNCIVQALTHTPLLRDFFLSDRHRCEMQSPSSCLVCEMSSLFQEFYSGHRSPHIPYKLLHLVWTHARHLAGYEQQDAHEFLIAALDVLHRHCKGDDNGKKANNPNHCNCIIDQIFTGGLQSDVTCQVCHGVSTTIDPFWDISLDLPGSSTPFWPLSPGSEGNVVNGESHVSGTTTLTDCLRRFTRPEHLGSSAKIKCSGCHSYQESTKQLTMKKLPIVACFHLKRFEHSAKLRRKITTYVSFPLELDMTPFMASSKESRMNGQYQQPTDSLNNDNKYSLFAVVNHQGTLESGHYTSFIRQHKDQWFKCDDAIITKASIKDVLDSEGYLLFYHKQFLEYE
Procedure, shortened: as §1

USP24 = USP24 (UniProt Q9UPU5)
Procedure, shortened: as §1

USP25 = target: T3, USP25 (UniProt Q9UHP3)
T3 sequence (whole entry): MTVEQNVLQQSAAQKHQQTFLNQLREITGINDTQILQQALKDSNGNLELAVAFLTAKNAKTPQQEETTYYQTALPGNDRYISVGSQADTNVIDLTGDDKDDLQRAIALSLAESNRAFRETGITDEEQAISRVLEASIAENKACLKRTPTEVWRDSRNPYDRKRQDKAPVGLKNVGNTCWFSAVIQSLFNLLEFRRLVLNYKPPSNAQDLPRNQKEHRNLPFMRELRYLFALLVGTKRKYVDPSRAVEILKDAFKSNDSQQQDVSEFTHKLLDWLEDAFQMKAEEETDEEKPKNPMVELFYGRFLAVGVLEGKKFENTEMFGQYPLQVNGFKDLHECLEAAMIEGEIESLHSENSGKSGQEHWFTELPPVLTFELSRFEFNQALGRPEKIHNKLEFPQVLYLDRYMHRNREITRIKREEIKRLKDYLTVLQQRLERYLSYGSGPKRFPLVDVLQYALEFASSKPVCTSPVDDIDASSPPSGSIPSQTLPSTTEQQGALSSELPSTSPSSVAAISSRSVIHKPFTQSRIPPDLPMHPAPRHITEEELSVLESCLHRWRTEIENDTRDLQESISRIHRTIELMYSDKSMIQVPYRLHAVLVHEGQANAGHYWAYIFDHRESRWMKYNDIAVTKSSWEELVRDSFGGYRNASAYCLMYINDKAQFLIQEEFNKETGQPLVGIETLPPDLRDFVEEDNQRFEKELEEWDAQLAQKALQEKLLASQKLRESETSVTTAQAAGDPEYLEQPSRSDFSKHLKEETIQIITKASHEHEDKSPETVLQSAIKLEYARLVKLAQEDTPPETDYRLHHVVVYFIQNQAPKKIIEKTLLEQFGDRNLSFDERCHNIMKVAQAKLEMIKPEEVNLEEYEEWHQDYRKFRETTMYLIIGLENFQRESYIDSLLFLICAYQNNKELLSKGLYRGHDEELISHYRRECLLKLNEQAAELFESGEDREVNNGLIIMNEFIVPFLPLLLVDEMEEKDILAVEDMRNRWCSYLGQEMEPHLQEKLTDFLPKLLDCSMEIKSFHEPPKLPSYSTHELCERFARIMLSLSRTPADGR
Procedure, shortened: as §1

USP28 = target: T4, USP28 (UniProt Q96RU2)
T4 sequence (whole entry): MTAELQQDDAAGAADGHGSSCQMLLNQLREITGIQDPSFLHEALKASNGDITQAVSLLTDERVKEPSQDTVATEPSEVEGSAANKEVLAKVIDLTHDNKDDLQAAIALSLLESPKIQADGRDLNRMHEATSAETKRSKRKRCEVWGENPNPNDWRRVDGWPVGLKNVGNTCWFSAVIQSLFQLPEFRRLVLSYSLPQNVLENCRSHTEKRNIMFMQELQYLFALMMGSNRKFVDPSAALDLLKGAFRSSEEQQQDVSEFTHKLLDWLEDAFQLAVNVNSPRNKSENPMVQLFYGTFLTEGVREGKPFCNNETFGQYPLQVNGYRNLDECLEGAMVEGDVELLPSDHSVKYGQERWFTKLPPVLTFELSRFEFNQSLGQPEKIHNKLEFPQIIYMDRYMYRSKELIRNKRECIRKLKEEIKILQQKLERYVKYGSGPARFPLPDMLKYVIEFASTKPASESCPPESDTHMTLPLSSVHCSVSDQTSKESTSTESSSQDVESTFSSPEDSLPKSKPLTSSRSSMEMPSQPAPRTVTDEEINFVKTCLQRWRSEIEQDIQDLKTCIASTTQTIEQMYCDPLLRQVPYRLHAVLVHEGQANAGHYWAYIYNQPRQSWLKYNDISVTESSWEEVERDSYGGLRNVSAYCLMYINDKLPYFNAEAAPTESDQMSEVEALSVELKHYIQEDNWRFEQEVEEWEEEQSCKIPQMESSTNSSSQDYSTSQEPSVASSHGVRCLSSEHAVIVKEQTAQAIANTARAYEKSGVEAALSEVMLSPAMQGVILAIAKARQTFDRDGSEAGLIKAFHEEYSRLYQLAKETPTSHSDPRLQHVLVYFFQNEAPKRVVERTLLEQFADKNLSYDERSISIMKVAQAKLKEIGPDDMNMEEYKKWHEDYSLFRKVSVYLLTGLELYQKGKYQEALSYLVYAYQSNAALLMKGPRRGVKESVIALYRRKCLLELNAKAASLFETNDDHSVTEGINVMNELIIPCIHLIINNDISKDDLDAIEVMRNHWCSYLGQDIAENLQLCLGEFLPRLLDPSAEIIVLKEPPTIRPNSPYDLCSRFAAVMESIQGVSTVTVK
Procedure, shortened: as §1

Measured: log2 ratio of Biotin-Ahx-Ub-VS probe labelling

Sequence of USP24 (Q9UPU5 whole entry): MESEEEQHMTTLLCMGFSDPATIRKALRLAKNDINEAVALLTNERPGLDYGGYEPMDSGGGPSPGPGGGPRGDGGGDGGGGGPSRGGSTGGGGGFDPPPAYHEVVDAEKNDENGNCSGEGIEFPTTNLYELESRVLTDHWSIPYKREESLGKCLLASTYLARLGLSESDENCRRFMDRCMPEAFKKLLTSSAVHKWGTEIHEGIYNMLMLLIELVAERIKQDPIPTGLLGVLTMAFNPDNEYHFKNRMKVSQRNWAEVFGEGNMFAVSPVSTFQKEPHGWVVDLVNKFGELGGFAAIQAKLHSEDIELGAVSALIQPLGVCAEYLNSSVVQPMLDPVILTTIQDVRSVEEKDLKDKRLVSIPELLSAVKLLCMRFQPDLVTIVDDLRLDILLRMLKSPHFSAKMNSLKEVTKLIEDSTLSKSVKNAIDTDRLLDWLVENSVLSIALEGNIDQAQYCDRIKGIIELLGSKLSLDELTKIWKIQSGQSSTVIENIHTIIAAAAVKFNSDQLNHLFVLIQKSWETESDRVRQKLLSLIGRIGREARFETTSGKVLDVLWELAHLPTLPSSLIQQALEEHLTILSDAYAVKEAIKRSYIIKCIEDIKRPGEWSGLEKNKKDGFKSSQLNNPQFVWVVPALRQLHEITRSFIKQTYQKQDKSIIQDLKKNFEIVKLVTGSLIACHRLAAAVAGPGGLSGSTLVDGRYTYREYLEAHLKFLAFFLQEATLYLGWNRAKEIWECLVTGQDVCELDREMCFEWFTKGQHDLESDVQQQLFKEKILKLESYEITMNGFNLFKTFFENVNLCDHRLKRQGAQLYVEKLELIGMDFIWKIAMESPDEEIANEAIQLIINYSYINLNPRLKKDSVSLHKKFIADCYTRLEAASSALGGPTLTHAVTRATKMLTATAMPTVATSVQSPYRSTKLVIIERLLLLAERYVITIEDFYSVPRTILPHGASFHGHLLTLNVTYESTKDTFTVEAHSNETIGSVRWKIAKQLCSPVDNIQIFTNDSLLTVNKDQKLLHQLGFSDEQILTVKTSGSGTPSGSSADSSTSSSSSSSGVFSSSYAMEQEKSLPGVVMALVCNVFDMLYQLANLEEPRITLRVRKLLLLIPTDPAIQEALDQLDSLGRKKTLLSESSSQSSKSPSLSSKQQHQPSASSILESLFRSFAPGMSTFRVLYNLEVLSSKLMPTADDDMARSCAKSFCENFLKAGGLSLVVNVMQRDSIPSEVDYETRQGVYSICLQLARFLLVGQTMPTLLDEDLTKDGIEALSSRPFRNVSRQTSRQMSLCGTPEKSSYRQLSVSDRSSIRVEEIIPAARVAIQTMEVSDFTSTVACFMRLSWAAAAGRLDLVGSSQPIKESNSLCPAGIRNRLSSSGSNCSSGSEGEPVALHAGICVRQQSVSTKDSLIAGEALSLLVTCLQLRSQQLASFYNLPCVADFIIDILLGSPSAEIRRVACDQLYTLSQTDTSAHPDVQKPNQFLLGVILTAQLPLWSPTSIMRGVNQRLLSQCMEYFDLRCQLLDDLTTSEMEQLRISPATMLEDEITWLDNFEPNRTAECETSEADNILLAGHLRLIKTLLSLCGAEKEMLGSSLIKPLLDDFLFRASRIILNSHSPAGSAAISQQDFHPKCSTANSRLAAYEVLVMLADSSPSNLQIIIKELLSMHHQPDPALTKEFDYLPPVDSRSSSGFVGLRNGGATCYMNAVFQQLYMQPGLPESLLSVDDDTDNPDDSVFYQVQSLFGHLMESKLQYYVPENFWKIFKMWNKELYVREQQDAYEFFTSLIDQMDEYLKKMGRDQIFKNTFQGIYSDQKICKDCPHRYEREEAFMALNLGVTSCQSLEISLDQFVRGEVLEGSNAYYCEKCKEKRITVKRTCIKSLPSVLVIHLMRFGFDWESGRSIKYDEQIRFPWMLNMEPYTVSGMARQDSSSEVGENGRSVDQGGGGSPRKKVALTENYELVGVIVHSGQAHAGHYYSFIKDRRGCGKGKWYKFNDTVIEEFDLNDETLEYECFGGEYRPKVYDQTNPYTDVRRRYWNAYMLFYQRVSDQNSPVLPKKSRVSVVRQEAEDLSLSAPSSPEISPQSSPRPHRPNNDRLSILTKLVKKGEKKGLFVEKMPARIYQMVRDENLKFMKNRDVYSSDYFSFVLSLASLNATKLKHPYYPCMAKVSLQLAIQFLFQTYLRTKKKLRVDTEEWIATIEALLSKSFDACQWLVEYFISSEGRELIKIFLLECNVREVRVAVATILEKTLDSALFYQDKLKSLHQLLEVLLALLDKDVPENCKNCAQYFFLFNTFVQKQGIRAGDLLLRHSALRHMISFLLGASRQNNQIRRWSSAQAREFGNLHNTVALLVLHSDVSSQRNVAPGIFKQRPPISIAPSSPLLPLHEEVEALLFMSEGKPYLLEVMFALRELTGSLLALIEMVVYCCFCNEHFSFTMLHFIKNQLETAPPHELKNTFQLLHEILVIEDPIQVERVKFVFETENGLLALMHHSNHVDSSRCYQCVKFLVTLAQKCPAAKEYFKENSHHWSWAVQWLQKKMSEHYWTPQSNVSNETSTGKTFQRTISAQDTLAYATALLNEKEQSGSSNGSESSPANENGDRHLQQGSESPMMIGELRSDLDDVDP

N#Cc1ccc(CNC(=O)CCl)cc1
inactive: USP19 -0.0911 | USP22 0.193 | USP24 -0.183 | USP25 -0.413 | USP28 -0.49
